PubChem BioAssay (NCATS)
Inconclusive results are not listed. A number with no mark means an inactive call. Activity calls are given as the source filed them. The call rests on the fitted dose curve; in most records, active means well fitted cell-killing curve with a large enough effect; inconclusive means small, poorly fitted or top-dose-only effect, or effect the other way; inactive means no such curve, though single readings can be large or run the other way.

assay: Viability qHTS for spleen associated tyrosine kinase inhibitor (SYKi) drug resistant MV4-11 cells (AID 1963824); conditions: SYKi-resistant MV4-11 viability, CellTiter-Glo, 72 h; series mostly up to 45 µM; viability, % of control: at the top concentration; further: nearly all actives have a fitted effect of over 35% in size
How it was run: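 CellTiter-Glo luminescence, read 10 min after reagent addition, reports viability after a 72 hr compound exposure. Cells are an MV4-11 line made resistant to SYK inhibition, seeded at 500 per well onto compound-containing plates.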
Potency means the concentration at half of the fitted maximal effect.

Structure (SMILES)	Potency	viability, % of control
COc1ccccc1[C@@H]1C2=C(CC(C)(C)CC2=O)Nc2n[nH]c(C(F)(F)F)c21	23.1 µM (active)	
CCCCNc1ncc2c(-c3ccc(S(=O)(=O)N4CCOCC4)cc3)nn(C3CCC(O)CC3)c2n1 (stereo not given)	0.0291 µM (active)	
CCOc1ccc(S(=O)(=O)N2CCCCCC2)c2ccccc12	20.6 µM (active)	
CC(=O)OC1CC(C)C2(CCC3(CC(=O)OC3O)O2)C2(C)CCCC(C)(C)C12 (stereo not given)	10 µM (active)	
C/C1=C\[C@H]2OC(=O)[C@@H](C)[C@@H]2CC/C(C(=O)O)=C/CC1		57.4%
CCC[C@@H]1C[C@@H](C(=O)N[C@H](C(C)Cl)[C@H]2O[C@H](SC)[C@H](O)[C@@H](O)[C@H]2O)N(C)C1 (stereo not given in full)		83.1%
CCC(=O)N1CCc2cc(OC)c(O)cc2C1		95.8%
COc1cc(O)c2c(c1)C1=CC(O)C(O)CC1(C)OC2=O (stereo not given)		89%
CCOC(=O)c1cc2ccc(O)cc2oc1=O	14.6 µM (active)	
COC1CC/C=C(\C)C(=O)Nc2cc(O)cc(c2)CC(C)CC(OC)C(O)C(C)/C=C(\C)C1OC(N)=O (stereo not given)	0.632 µM (active)	
c1cc(NC2CCNCC2)nc(-c2cnc3ccccn23)c1	0.0206 µM (active)	
CCOc1ccc(-n2c(C(C)N(Cc3cccnc3)C(=O)Cc3ccc(F)c(C(F)(F)F)c3)nc3ncccc3c2=O)cc1 (stereo not given)	16.4 µM (active)	
O=C1NC(Cc2c[nH]c3ccccc23)C(=O)NC1Cc1c[nH]c2ccccc12 (stereo not given)		79.4%
CO[C@H]1C[C@@H]2CC[C@@H](C)[C@@](O)(O2)C(=O)C(=O)N2CCCC[C@H]2C(=O)O[C@H]([C@H](C)C[C@@H]2CC[C@@H](OCCO)[C@H](OC)C2)CC(=O)[C@H](C)/C=C(/C)[C@@H](O)[C@@H](OC)C(=O)[C@H](C)C[C@H](C)/C=C\C=CC=C1C	11.8 µM (active)	
CCCCCC1CC1CC1CC1CCCCCCCC(=O)O (stereo not given)		92.5% [at 17.3 µM]
COc1ccc(NS(=O)(=O)c2sc3ccc(Cl)cc3c2C)cc1N1CCNCC1	14.6 µM (active)	
COc1cc(/C=C/C(=O)OC[C@H]2O[C@H](O[C@]3(CO)O[C@H](CO)[C@@H](O)[C@@H]3O)[C@H](O)[C@@H](O)[C@@H]2O)cc(OC)c1O		103% [at 17.3 µM]
CC[C@H](C)[C@@H]1NC(=O)[C@H](Cc2ccc(OC)cc2)NC(=O)CCCSC[C@@H](C(=O)N2CCC[C@H]2C(=O)N[C@@H](CC(C)C)C(=O)NCC(N)=O)NC(=O)[C@H](CC(N)=O)NC(=O)[C@H](CCC(N)=O)NC1=O		102%
C[C@@H]1Cc2c([nH]c3ccccc23)[C@@H](c2c(F)cc(/C=C/C(=O)O)cc2F)N1CC(C)(C)F	20.9 µM (active)	
C=C1C2=CC(O)C(C)C1(C)CC/C(C)=C/CCC1(C)OC1C2=O (stereo not given)	10.1 µM (active)	

Structure (SMILES)	Potency	viability, % of control
COC1CC(=O)C23C(=O)NC(CC(C)C)C2C(C)C(C)=CC3/C=C(\C)CCC1O (stereo not given)	7.96 µM (active)	
COc1cccc(-c2ccc([C@@H](Oc3cc(-c4ccc(C[C@H](N)C(=O)O)cc4)nc(N)n3)C(F)(F)F)cc2)c1	20.6 µM (active)	
O=C(Nc1ccn(Cc2ccc(O)cc2C(F)(F)F)n1)c1c(F)cccc1F	13 µM (active)	
COC(=O)C[C@@H]1C(C(=O)O)=CO[C@@H](O[C@@H]2O[C@H](CO)[C@@H](O)[C@H](O)[C@H]2O)/C1=C\COC(=O)/C=C\c1ccccc1		60.6% [at 17.3 µM]
O=C(OCc1ccccc1O[C@@H]1O[C@H](CO)[C@@H](O)[C@H](O)[C@H]1O)C1(O)C=CCCC1O (stereo not given in full)		83.7% [at 17.3 µM]
COc1ccc2c(c1O)OC(C)(C)c1c-2ccc2c1C(=O)N(c1ccc(C(=O)c3ccccc3)cc1)C2=O		76.1%
CCN(Cc1cc(Nc2nc(C)cn3c(-c4cn[nH]c4)cnc23)sn1)C(C)(C)CO	0.0082 µM (active)	
COc1ccc2nc3ccc(OC)cc3c(SCCCN)c2c1	2.31 µM (active)	
COc1cnc(-c2ccc(Cn3c(CC(C)(C)C(=O)O)c(SC(C)(C)C)c4cc(OC[C@@H]5Cc6ccccc6N5C(C)=O)ccc43)cc2)nc1	12.8 µM (active)	
Cc1occc(=O)c1O[C@@H]1O[C@H](CO[C@@H]2OC[C@](O)(CO)[C@H]2O)[C@@H](O)[C@H](O)[C@H]1O		138% [at 17.3 µM]
CC(C)CCCCC(=O)N[C@@H](CO)C(=O)N[C@@H](CC(C)C)C(=O)[C@@]1(CO)CO1	7.31 µM (active)	
CC(=O)O[C@@H]1[C@H](O[C@@H]2OC[C@](O)(CO)[C@H]2O)[C@@H](O[C@@H]2O[C@@H](C)[C@H](O)[C@@H](O)[C@H]2O)[C@H](OC(=O)[C@]23CCC(C)(C)C[C@H]2C2=CCC4[C@@]5(C)C[C@H](O)[C@H](O[C@@H]6O[C@H](C(=O)O)[C@@H](O)[C@H](O)[C@H]6O)[C@@](C)(C(=O)O)C5CC[C@@]4(C)[C@]2(C)CC3)O[C@@H]1C (stereo not given in full)		107% [at 9.25 µM]
CC(=O)Nc1cc(Oc2ccc3c(nc(Nc4ccc(F)cc4F)n3C)c2C)ccn1	1.66 µM (active)	
CC1=C(C)C(=O)C(CCCCC#CCCCC#CCO)=C(C)C1=O	13.3 µM (active)	
C=C1C(=O)OC[C@@H]1C/C=C(\C)CC1CC(C)C(=O)O1 (stereo not given in full)	13 µM (active)	
C=C1C(=O)OC2C1C(O)CC1(C)C(O)CCC(C=O)C21 (stereo not given)	16.4 µM (active)	
N#CC(CCCN1CCC(O)(c2ccc(Cl)cc2)CC1)(c1ccccc1)c1ccccc1	5.8 µM (active)	
COC(=O)/C=C/C=C/C(=O)OC1C=C2COC(=O)C2(O)C2(C)CCCC(C)(C)C12 (stereo not given)	8.93 µM (active)	
COc1c2cc(c(O)c1OC)CCCCC(O)CCc1ccc(O)c-2c1 (stereo not given)	14.3 µM (active)	
CC(=O)O[C@H]1C[C@@H](O)C(C)(C)C2C[C@@H](OC(C)=O)[C@@]3(C)C4=CCC(C(CO)CC(O)C5OC5(C)C)[C@]4(C)CCC3[C@]21C (stereo not given in full)		59.2% [at 17.3 µM]
